MITF inh: inhibitors of human MITF | O75030 | AlphaScreen MITF homodimerization, bead proximity signal | inhibition, % at 2.6 µM | 650,000 compounds, 0.91% hits; in the data active = inhibition above about 50%;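 note: 0% = vehicle wells with protein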
Target sequence (O75030 whole entry, looked up): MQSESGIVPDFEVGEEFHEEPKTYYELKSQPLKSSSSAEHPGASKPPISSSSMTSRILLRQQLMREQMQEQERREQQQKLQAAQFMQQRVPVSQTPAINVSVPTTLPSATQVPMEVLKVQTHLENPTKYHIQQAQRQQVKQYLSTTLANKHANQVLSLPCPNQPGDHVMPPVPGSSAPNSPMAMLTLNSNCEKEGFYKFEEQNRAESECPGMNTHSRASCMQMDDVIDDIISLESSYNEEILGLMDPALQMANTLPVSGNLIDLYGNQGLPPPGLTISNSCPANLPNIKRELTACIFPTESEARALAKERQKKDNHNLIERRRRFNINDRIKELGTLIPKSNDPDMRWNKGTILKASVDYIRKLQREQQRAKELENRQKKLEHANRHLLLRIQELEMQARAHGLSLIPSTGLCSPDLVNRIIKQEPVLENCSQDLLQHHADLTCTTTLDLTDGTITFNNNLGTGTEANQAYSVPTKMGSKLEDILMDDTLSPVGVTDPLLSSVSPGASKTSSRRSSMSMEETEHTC
FBW7 act: activators of human E3 ligase FBW7; Q969H0; normalized activity (activation), % at 26.1 µM; AlphaScreen FBW7–phospho-cyclin E peptide binding, activator screen; AID 1259310; 650,000 compounds, 0.13% hits; in the data active = normalized activity above about 1.9%;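 note: purified mutant Fbw7 with reduced substrate affinity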
GPR151 ag: activators of human GPR151. PathHunter beta-arrestin GPR151 cells, luminescence. activation, % at 11.2 µM. 650,000 compounds, 1% hits. AID 1508602; in the data active = activation above about 4.9%;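 note: 0% = median of compound wells and 100% = cells with positive control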
TEAD-YAP block: TEAD-YAP interaction inhibition; HEK-TIYL cells, TEAD-Gal4/YAP UAS-luciferase luminescence; inhibition, % at 9.12 µM; 640,000 compounds, 1.4% hits; AID 1259422; in the data active = inhibition above about 32%;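 note: 0% = median of test compound wells and 100% = reference inhibitor wells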
* = called active by the depositor. Hits are enriched below; roughly 3.5% of the tested compounds scored in any of these assays.

SMILES	MITF inh	FBW7 act	GPR151 ag	TEAD-YAP block
Cc1cc(C)nc(NS(=O)(=O)c2ccc(Nc3ncnc(N)c3[N+](=O)[O-])cc2)n1	-1	0	2	-3
Cc1ccnc(NC(c2ccc(N(C)C)cc2)c2ccc3cccnc3c2O)c1 (centres undefined)	60*	0	2	-56
COc1cc(CNc2nccn3c(-c4ccc5ccccc5c4)cnc23)cc(OC)c1OC	7	2.0*	-1	-9
Cc1nn(CC(=O)NC(C)(C)C)c(=O)c2ccccc12	2	0	0	-2
O=C(CCc1nc2ccccc2s1)c1ccccc1	18	2.0*	0	-18
Cc1nc(-c2ccc(S(=O)(=O)N3CCCC3)cc2)cs1	-14	0	0	-4
CC(C)(C)NCCOCCOc1ccccc1I	25	0	1	2
COCCn1c(C)cc(C(=O)COC(=O)c2cccc(O)c2)c1C	-6	0	-11	62*
COC(=O)NCCC1CCCCN1S(=O)(=O)c1ccc(C)cc1 (centres undefined)	8	0	-1	1
CCOc1cc(S(=O)(=O)NCc2ccncc2)ccc1Cl	8	0	1	52*
COc1c(NC(=O)Nc2ccccc2C)cc([N+](=O)[O-])c(OC)c1C	6	0	1	45*
CCOC(=O)N1CCN(c2cc(Nc3ccc(OCC)cc3)c3c4c(onc24)-c2ccccc2C3=O)CC1	6	0	1	-1
CCc1ccc(C(=O)Nc2ccc(C(=O)O)cc2)cc1	10	0	0	58*
O=C(NCCCN1CCOCC1)c1cc2cc(Cl)ccc2oc1=O	12	0	-1	-3
NC(=O)c1c(NC(=O)COc2ccc(C(=O)c3ccc(F)cc3)cc2)sc2c1CCC2	19	0	2	8
COCCNc1ccnc2c(-c3cccc(Cl)c3)cnn12	11	0	0	-2
O=C(N/N=C/c1cccc2cccnc12)c1ccc(Cl)cc1	37	0	-1	25
COc1cccc(C2=NN3C(C2)c2cccc(OC)c2OC32CCCCC2)c1 (centres undefined)	3	0	-2	36*
CC(NC(=O)c1c[nH]c(=O)n(C)c1=O)c1ccccc1 (centres undefined)	15	0	0	2
COc1ccc(-c2csc(NC(=O)CCOc3ccccc3)n2)cc1C	2	0	2	-4
COC(=O)c1cc(OC)c(OC)cc1NC(=S)NC(=O)c1ccccc1	-1	0	-1	33*
CC(C)(C)C(=O)COc1ccc2c(C(F)(F)F)cc(=O)oc2c1	6	0	0	6
COc1cc(NC(=O)CSc2cccc[n+]2[O-])cc(OC)c1	7	1	0	-5
CC(=O)Nc1ccc(Nc2nc(N3CCCC3CO)nc3c2ncn3-c2ccsc2)cc1 (centres undefined)	16	0	-1	15
O=c1c(O)c(-c2cc(O)c(O)c(O)c2)oc2cc(O)ccc12	78*	0	3	2
SMILES	MITF inh	FBW7 act	GPR151 ag	TEAD-YAP block
COc1nn(C)cc1C(=O)N1CCCC(C(=O)N2CCN(c3cccc(Cl)c3)CC2)C1 (centres undefined)	0	0	-1	42*
O=C(O)C1=C(C(=O)Nc2ccc3c(c2)OCCO3)CCCC1	3	0	0	55*
OC1CCC(Nc2nccn3c(-c4ccsc4)cnc23)CC1 (centres undefined)	13	2.1*	-1	-9
Cc1cc(NC(=O)/C=C/c2ccccc2)ccc1O	-12	0	-1	73*
CSc1ncc(Cl)c(C(=O)N2CCN(C)CC2)n1	-13	0	0	4
Cc1sc2nc(C(C)C)n3c(=S)[nH]nc3c2c1C	-5	0	-9	55*
Cn1c(Nc2ccc(-n3cc(CC(=O)NCc4nc5ccccc5[nH]4)c4ccccc43)nn2)nc2ccccc21	10	0	1	-16
Nc1cccc2c1C(=O)c1c(oc3c1ccc1ccccc13)C2=O	-3	0	-2	78*
COCCSc1nnc(NC(=O)c2ccccc2)s1	-4	0	-6	-47
O=C(/C=C/c1cccc([N+](=O)[O-])c1)/C=C/c1ccco1	7	0	1	-1
O=S(=O)(c1ccc(NC(=S)N/N=C/c2ccccc2O)cc1)N1CCOCC1	68*	-1	0	61*
O=C(CNC(=S)N(CCCN1CCOCC1)Cc1cccs1)NCc1ccc(F)cc1	2	0	0	3
CC(C)S(=O)(=O)C1=NSC2=NC(=O)/C(=C\c3ccc([N+](=O)[O-])o3)C(=N)N21	53*	0	-2	5
CCN(CC)CCCNC(=O)c1cc2cc([N+](=O)[O-])ccc2oc1=O	-1	0	0	7
O=C(NN1C(=O)CSC1=S)c1ccccc1	-8	0	1	1
COc1ccc(CC(=O)N2CCC3(CC2)OCc2cc(Cl)ccc2O3)cc1OC	1	0	1	61*
Cc1ccc(OCc2cc(C(=O)N(C)CCC3CCOCC3)no2)cn1	-1	0	4	39*
Cc1ccc(C2=NC(C)(C)N=C2SCC(=O)Nc2ccc3c(c2)OCCO3)cc1	-10	3.7*	0	15
CC(C)C[C@H]1NC(=O)[C@@H]2C[C@H](NCc3nc(-c4ccccc4)cs3)CN2C1=O	-14	0	1	-3
CC(C)(C)NC(=O)C(=O)N/N=C/c1ccccc1O	53*	-2	0	-44
Cc1nnc(SC(=O)N2c3ccccc3Sc3ccccc32)s1	7	0	0	61*
CCCCC(CC)C(=O)Nc1ncc([N+](=O)[O-])s1 (centres undefined)	10	0	0	44*
CCOC(=O)CN(Cc1ccccc1)c1ccnc(Nc2ccc(-n3nc(C)nc3C)cc2)n1	0	0	1	53*
O=C(O)CNC(=O)c1ccc(N2CCCC2=O)cc1	6	0	0	11
COc1ccc(Cl)cc1C(=O)N1CCN(c2ccccc2F)CC1	0	0	4	34*
SMILES	MITF inh	FBW7 act	GPR151 ag	TEAD-YAP block
Cc1nn(C(=O)c2cccs2)c(N)c1-c1ccccc1	6	0	1	-69
Clc1ccc(-n2ncc3c(NCCN4CCOCC4)ncnc32)cc1	-3	0	1	42*
Oc1ccc(CCNc2ccnc(Nc3ccc(N4CCOCC4)cc3)n2)cc1	8	0	3	45*
CC(=O)N(Cc1ccccc1)C1=C(N2CCCCC2)C(=O)c2ccccc2C1=O	14	0	-1	-8
O=C(NNC1=NC2(CCCC2)Cc2ccccc21)c1ccccc1[N+](=O)[O-]	16	0	4	1
COc1ccc(-c2nc(Nc3cc(OC)c(OC)c(OC)c3)c3[nH]cnc3n2)cn1	12	0	-1	57*
Cc1ccc(NC(=O)CN(c2ccc(I)cc2)S(C)(=O)=O)cc1	-19	0	-2	-64
Cc1cc(NC(=O)c2ccc3c(c2)OCCO3)on1	-5	0	-4	38*
O=C1CC(c2ccccc2)CC(O)=C1C=NCc1ccc2c(c1)OCO2 (centres undefined)	-7	0	0	38*
c1ccc(Nc2nc(NCC3CCCO3)c3ccccc3n2)cc1 (centres undefined)	2	0	0	46*
CCCCNC(=O)CCc1nc(-c2ccc(Cl)cc2)no1	1	0	1	-5

Source: PubChem (The Scripps Research Institute Molecular Screening Center)
